The entries come from a sample that favours hits as a whole.
PD-1 reversal = activators reversing PD-1 mediated T-cell inhibition; primary human CD4 T cells, PD-L1 beads, CellTiter-Glo 96 h; activation, % (test concentration not listed); 29,000 tested, under 10 active; call rule not given here;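 also: 0% = median vehicle wells and 100% = positive control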
STK33 kin inh = human STK33 kinase inhibition; Q9BYT3; ADP-Glo luminescence, MBP substrate; inhibition, % at 12.5 µM; hit rate 0.44% among 27,000; AID 2322; in the data active = inhibition above about 20%; inconclusive = no clear call, values can overlap the other calls
Target sequence (Q9BYT3 whole entry, looked up): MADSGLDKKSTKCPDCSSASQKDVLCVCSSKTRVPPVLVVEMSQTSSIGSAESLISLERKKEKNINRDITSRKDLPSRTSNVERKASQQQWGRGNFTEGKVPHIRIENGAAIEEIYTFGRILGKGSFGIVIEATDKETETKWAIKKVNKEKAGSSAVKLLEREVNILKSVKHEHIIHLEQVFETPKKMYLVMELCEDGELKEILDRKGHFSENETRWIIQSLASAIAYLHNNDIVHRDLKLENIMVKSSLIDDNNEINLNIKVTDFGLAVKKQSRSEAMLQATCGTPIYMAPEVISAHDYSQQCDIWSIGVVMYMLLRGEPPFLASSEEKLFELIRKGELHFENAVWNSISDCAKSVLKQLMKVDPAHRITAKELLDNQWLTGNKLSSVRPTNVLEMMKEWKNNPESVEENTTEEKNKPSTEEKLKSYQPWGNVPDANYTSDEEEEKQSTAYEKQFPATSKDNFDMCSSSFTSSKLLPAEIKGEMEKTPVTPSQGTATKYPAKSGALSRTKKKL
NOMO-1 viab = STK33 inhibitor candidate reducing NOMO-1 cell viability | NOMO-1 AML viability, CellTiter-Glo luminescence, 72 h | inhibition, % (no concentration beside the values) | hit rate 7.5% among 37,000 | AID 2330; in the data active = inhibition above about 80%; inconclusive = no clear call, values can overlap the other calls
* marks the source's active call; other numbers are inactive results; ? = inconclusive; nt = no result shown.

SMILES	PD-1 reversal	STK33 kin inh	NOMO-1 viab
Cc1sc(/N=C/c2cn(Cc3ccccc3)c3ccccc23)c(C#N)c1C	0	nt	64
C[C@H]1CN([C@@H](C)CO)C(=O)Cc2cc(NC(=O)Nc3ccc(C(F)(F)F)cc3)ccc2O[C@@H]1CN(C)C(=O)Nc1ccc(C(F)(F)F)cc1	3	2	12
C[C@@H]1CN([C@@H](C)CO)C(=O)c2cccc(NC(=O)c3ccncc3)c2O[C@@H]1CN(C)Cc1ccc(C(=O)Nc2ccccc2N)cc1	-1	nt	128*
COc1ccc(S(=O)(=O)Nc2ccc3c(c2)C(=O)N([C@H](C)CO)C[C@H](C)[C@H](CN(C)Cc2ccc(Oc4ccccc4)cc2)O3)cc1	1	nt	32
COc1ccc(CN(C)C[C@H]2Oc3ccc(NC(=O)Nc4ccc(C(F)(F)F)cc4)cc3C(=O)N([C@@H](C)CO)C[C@@H]2C)cc1	-3	nt	113*
Cc1ccc(S(=O)(=O)N(C)C[C@H]2Oc3ccc(NC(=O)Nc4ccc(F)cc4)cc3CC(=O)N([C@H](C)CO)C[C@H]2C)cc1	-2	-4	-10
Cc1ccc(C(=O)CSc2nnc(-c3cc(C(C)(C)C)nn3Cc3cccc(C)c3)o2)cc1	4	2	38
CCN(CC(=O)Nc1cccc(C)c1)S(=O)(=O)c1ccc(Br)cc1	1	-2	-11
NC(=O)c1ccc(NC(=O)C2CCCN(S(=O)(=O)c3ccc(Br)cc3)C2)cc1 (stereo not drawn)	2	0	7
C[C@H]1CN([C@@H](C)CO)C(=O)c2cccc(NS(C)(=O)=O)c2O[C@@H]1CN(C)Cc1ccc(C(=O)Nc2ccccc2N)cc1	-1	nt	12
C[C@H]1CN([C@@H](C)CO)C(=O)c2cccc(NC(=O)Nc3ccc(C(F)(F)F)cc3)c2O[C@H]1CN(C)C(=O)Nc1ccc(C(F)(F)F)cc1	1	nt	70
O=C(Oc1ccc(C=Nc2ccc(F)cc2)cc1)c1ccco1	2	nt	8
CCc1ccc(NS(=O)(=O)c2ccc(OC)cc2)cc1	3	nt	113*
C[C@H](CO)N1C[C@H](C)[C@H](CN(C)Cc2ccc(C(=O)Nc3ccccc3N)cc2)Oc2c(NS(=O)(=O)c3ccccc3)cccc2C1=O	0	nt	139*
C[C@H]1CN([C@@H](C)CO)C(=O)c2cc(NC(=O)Nc3ccccc3)ccc2O[C@H]1CN(C)Cc1ccc(C(=O)Nc2ccccc2N)cc1	0	nt	?
Cc1ccc2nc(-c3cccc(Br)c3)cc(C(=O)NCc3cccnc3)c2c1	0	-2	66
C[C@H](CO)N1C[C@H](C)[C@@H](CN(C)Cc2ccc(C(F)(F)F)cc2)Oc2ccc(NS(=O)(=O)c3ccccc3)cc2C1=O	-4	nt	10
NC(=O)CN1C(=O)C(O)(CC(=O)c2ccc(Cl)s2)c2ccccc21 (stereo not drawn)	nt	-4	19
Cc1ccc(S(=O)(=O)Nc2cccc3c2O[C@H](CN(C)Cc2ccc(C(=O)Nc4ccccc4N)cc2)[C@@H](C)CN([C@@H](C)CO)C3=O)cc1	-1	nt	121*
CSc1sc(C(=O)Sc2ccccc2)cc1S(=O)(=O)C(C)C	1	nt	106*
COc1cc([N+](=O)[O-])ccc1NC(=O)CSc1nc(C)cc(-c2ccc(Cl)cc2)n1	-1	3	23
Cc1ccc(C(=O)CC2(O)C(=O)N(Cc3cccc4ccccc34)c3ccccc32)cc1 (stereo not drawn)	nt	2	32
CC(C)=CCc1c(O)c(CC=C(C)C)c2c(c1O)C(=O)CC(c1ccccc1)O2 (stereo not drawn)	-1	-4	35
O=C(Nc1ccccc1[N+](=O)[O-])c1cccc(S(=O)(=O)N2CCOCC2)c1	nt	-1	nt
Nc1nonc1-c1ccccc1	0	nt	15
SMILES	PD-1 reversal	STK33 kin inh	NOMO-1 viab
C[C@H]1CN([C@@H](C)CO)C(=O)Cc2cc(NS(=O)(=O)c3ccc(F)cc3)ccc2O[C@H]1CN(C)Cc1ccc(-c2ccccc2)cc1	2	8	108*
C=CCc1c(C)[nH]c(=S)[nH]c1=O	0	nt	-20
COC(=O)c1c(NC(=S)Nc2ccn(C)n2)sc(C(=O)N(C)C)c1C	2	-1	26
COc1ccc(C2CC(=O)c3c(O)cc(O[C@@H]4O[C@H](CO)[C@@H](OC5OCC(O)(CO)C5O)[C@H](O)[C@H]4O)cc3O2)cc1 (stereo partly drawn)	-1	1	15
CCc1c(O)nc(SC(C)C(=O)Nc2cccc(Cl)c2)[nH]c1=O (stereo not drawn)	nt	1	-4
C[C@H](CO)N1C[C@H](C)[C@H](CN(C)Cc2ccc(Oc3ccccc3)cc2)Oc2c(NC(=O)C3CCCCC3)cccc2C1=O	-2	nt	109*
CCn1c(SCC(=O)Nc2cc(Cl)cc(Cl)c2)nnc1-c1ccc(C)cc1	-8	-3	43
Cc1cccc(OCC(=O)NC(=S)Nc2ccc(C)cc2O)c1	-11	6	102*
COc1ccc(NC(=O)Nc2cccc3c2O[C@@H](CN(C)Cc2ccc(C(=O)O)cc2)[C@@H](C)CN([C@@H](C)CO)C3=O)cc1	0	nt	39
O=C(CSc1nnc(-c2cccs2)n1-c1ccccc1)Nc1ccccc1Cl	0	5	-2
CC(=O)Nc1ccccc1NC(=O)CCN1C(=O)c2ccccc2C1=O	4	0	-16
COc1cc([C@@H]2c3cc4c(cc3[C@@H](O[C@@H]3O[C@@H]5CO[C@@H](C)O[C@H]5[C@H](O)[C@H]3O)[C@H]3COC(=O)[C@H]23)OCO4)cc(OC)c1O	nt	-1	117*
CCOC(=O)c1c(NC(=O)c2nc3ncccn3n2)sc(C)c1C	-2	1	-1
C[C@H](CO)N1C[C@H](C)[C@H](CN(C)Cc2ccc(C(=O)Nc3ccccc3N)cc2)Oc2ccc(NC(=O)C3CCCCC3)cc2CC1=O	-3	nt	141*
C[C@H]1CN([C@@H](C)CO)C(=O)c2cccc(NC(=O)Nc3ccccc3)c2O[C@@H]1CN(C)C(=O)Nc1ccc(C(F)(F)F)cc1	-1	nt	6
C[C@@H]1CN([C@@H](C)CO)C(=O)c2cccc(NS(=O)(=O)c3ccc(Cl)cc3)c2O[C@@H]1CN(C)Cc1ccc(-c2ccccc2)cc1	-4	nt	115*
O=S(=O)(CCSc1nc2ccccc2o1)c1nc2ccccc2s1	-12	2	127*
O=C(COc1ccccc1O)N1CCCC1	2	nt	-17
Cc1ccccc1-c1nc(SCC(=O)c2cccc([N+](=O)[O-])c2)n[nH]1	1	2	13
C[C@@H]1CCCCO[C@@H](CN(C)Cc2ccc(C(F)(F)F)cc2)[C@@H](C)CN([C@H](C)CO)C(=O)c2cc(NC(=O)c3ccccc3)ccc2O1	0	6	93*
O=C(Oc1cc(=O)oc2c1c(=O)n1c3c(cccc23)CC1)c1ccccc1	-1	nt	140*
Cc1noc(C)c1S(=O)(=O)Nc1ccc2c(c1)C(=O)N([C@H](C)CO)C[C@H](C)[C@@H](CN(C)Cc1ccc(C(=O)O)cc1)OCCCC[C@@H](C)O2	2	0	-21
C[C@H]1CN([C@@H](C)CO)C(=O)Cc2cc(NC(=O)Nc3ccc(C(F)(F)F)cc3)ccc2O[C@H]1CN(C)Cc1ccccc1	nt	-9	85*
Cc1ccc(OCC(=O)Nc2ccc3oc(-c4ccc(F)cc4Cl)nc3c2)cc1	-2	0	46
COc1ccccc1CNC(=O)c1ccc(Cl)c(S(=O)(=O)N2CCOCC2)c1	-2	-5	14
